Mcl1-Bid inh – Mcl-1/Bid interaction inhibition. AID 1021. Q07820. 220,000 compounds, 0.97% hits. inhibition, % at 21.7 µM. TR-FRET Mcl-1/Bid-Dy647 peptide binding, 1536-well;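 active = compounds that cut the binding signal by more than half at the single screening dose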;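 also: His-tagged Mcl-1 with europium anti-His antibody binding Bid BH3 peptide; 0% = Mcl-1 plus peptide wells and 100% = peptide-only wells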
BCLXL inh – Bcl-xL (human) inhibition; 320,000 compounds, 0.7% hits; Q07817; GST-Bcl-xL / FITC-Bim BH3 peptide fluorescence polarization; inhibition, % at 10.9 µM;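 active = inhibition above the mean of all tested compounds plus 3 SD, cutoff set per campaign, cut at about 30% in these data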;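 also: 0% = DMSO wells and 100% = unlabeled Bim-BH3 peptide competitor; inhibitors lower millipolarization by displacing the labeled peptide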
Target sequence (Q07817 whole entry, looked up): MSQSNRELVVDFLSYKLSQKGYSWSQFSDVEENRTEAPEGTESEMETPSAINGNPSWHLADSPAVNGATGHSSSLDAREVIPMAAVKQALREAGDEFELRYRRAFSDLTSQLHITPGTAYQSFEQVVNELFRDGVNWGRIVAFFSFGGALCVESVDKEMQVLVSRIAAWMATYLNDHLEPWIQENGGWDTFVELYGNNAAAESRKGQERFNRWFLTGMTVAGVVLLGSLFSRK
Bim-Mcl-1 – disrupts Bim peptide binding to human Mcl-1. Q07820. Bead-based flow cytometry, Bim peptide-Mcl-1 binding. inhibition, % at 10 µM. 190,000 compounds, 0.1% hits. AID 1009; in the data active = inhibition above about 40%;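 also: 0% = no compound tracer wells and 100% = peptide blocker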
MCL1 BIM primary – MCL1-BIM-BH3 interaction inhibition (human); Q07820; GST-MCL1 / FITC-Bim-BH3 fluorescence polarization; inhibition, % at 10.9 µM; 320,000 compounds, 0.68% hits;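 active = inhibition above the mean inhibition of all tested compounds plus 3 SD, set per campaign, cut at about 40% in these data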;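 also: 0% = DMSO wells and 100% = unlabeled Bim-BH3 peptide control; higher means more loss of mP so more displacement of Bim peptide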
Mcl1 Noxa PPI – Mcl-1/Noxa interaction inhibition. Q07820. TR-FRET Mcl-1/Noxa peptide binding, 2 h. inhibition, % at 21.7 µM. 220,000 compounds, 1.5% hits;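 active = compounds that cut the protein-peptide binding signal by more than 50% relative to plate controls in a single-dose test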;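 also: His-tagged Mcl-1 with rhodamine Noxa BH3 peptide and terbium anti-His antibody; 0% = Mcl-1 plus Noxa peptide wells and 100% = peptide-only wells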
GLD-1 RNA inh – GLD-1-TGE RNA interaction inhibition (C. elegans) | Q17339 | purified GLD-1 + fluorescein TGE RNA, fluorescence polarization | inhibition, % at 5.96 µM | 320,000 compounds, 0.44% hits | AID 2280;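 active = percent inhibition above a per-plate cutoff, the plate mean of test compounds plus 3 SD, cut at about 30% in these data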;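 also: 0% = DMSO wells with GLD-1 and probe and 100% = wells lacking GLD-1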
Target sequence (Q17339 whole entry, looked up): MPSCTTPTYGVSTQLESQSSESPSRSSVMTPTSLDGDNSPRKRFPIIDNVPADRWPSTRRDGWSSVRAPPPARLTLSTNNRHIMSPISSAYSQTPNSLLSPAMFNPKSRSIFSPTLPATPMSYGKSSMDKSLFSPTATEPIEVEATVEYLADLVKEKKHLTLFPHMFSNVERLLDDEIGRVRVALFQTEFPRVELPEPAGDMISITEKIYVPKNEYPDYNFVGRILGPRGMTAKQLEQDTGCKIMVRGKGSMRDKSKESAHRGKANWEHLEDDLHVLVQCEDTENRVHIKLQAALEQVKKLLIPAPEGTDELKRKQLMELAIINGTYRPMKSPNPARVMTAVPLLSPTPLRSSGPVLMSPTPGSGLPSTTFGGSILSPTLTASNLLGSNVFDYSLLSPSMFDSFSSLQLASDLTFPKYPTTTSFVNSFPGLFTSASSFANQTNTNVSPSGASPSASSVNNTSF
GLD1 RNA confirm – confirmation of C. elegans GLD-1 TGE RNA binding inhibitors. shares compounds with GLD-1 RNA inh. GLD-1/FL-TGE RNA fluorescence polarization, biochemical. inhibition, % at 5.96 µM. 550 compounds, 10% hits. AID 2459;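 active = average inhibition across triplicates above the hit cutoff set in the primary screen, cut at about 32% in these data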;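 also: 0% = GLD-1 with RNA probe and DMSO and 100% = wells lacking GLD-1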
Numbers without * were called inactive; x = no result shown. This is a sample that favours compounds with a hit; in the whole collection about 2.3% have one here.

SMILES | Mcl1-Bid inh | BCLXL inh | Bim-Mcl-1 | MCL1 BIM primary | Mcl1 Noxa PPI | GLD-1 RNA inh | GLD1 RNA confirm
CC1(C)CC(=O)C2=C(C1)Nc1ccccc1NC2c1ccc(F)cc1 (stereo unspecified) | x | 46* | x | 45* | x | 35* | 0
O=C(OCc1c(-c2ccccc2)ncc2ccccc12)N1CCOCC1 | x | 3 | x | 0 | x | 6 | x
CNC(=S)N/N=C1\C(=O)c2cccc3cccc1c23 | -47 | 12 | -2 | 13 | -25 | -4 | x
CCC12OC(=N)C(C#N)(C1C)C(C#N)(C#N)C(c1ccccc1)O2 (stereo unspecified) | -13 | 21 | -1 | 25 | 19 | 33* | -1
CCN1/C(=C/C=C/C=C/C=C/c2sc3ccccc3[n+]2CC)Sc2ccccc21 | x | 7 | x | 8 | x | -131 | x
CCOC(=O)CSc1nnc(CSc2nc(C)cc(C)n2)n1Cc1ccco1 | -13 | 9 | 0 | 10 | 8 | 36* | 2
CCCCNC(=O)c1cc2ccccc2s1 | 7 | -2 | 0 | -1 | 8 | -3 | x
COc1cc(OC)cc(C(=O)NCc2ccc3c(c2)cc(C)n3C)c1 | -47 | 30* | -2 | 35 | 20 | 52* | 7
Cc1ccc2cc(C)c(SCC(=O)NCC3CCCO3)nc2c1 (stereo unspecified) | x | 0 | x | 1 | x | -4 | x
Cc1ccc(CSCC(=O)NCCc2ccccc2)cc1 | -22 | 2 | 1 | -4 | -1 | 2 | x
COc1ccc(OC(=O)CCN2C(=O)C3C4C=CC(C4)C3C2=O)cc1 (stereo unspecified) | -45 | 4 | -4 | 9 | 5 | 6 | x
N#CC1=C2N=C(N)c3ccccc3N2C2=C(C(=O)CCC2)C1c1cccc(Cl)c1 (stereo unspecified) | -3 | 21 | -4 | 16 | -6 | 48* | -1
CC(=O)N1CCN(c2nc(-c3ccco3)c3c(c2C#N)CC(C)(C)SC3)CC1 | -18 | 12 | -3 | 8 | 17 | 5 | x
O=C(Cc1ccc(-c2ccccc2)cc1)Nc1ncccc1O | x | 25 | x | 29 | x | 31* | 0
COc1ccc(CNC(=O)CN(Cc2ccco2)C(=O)CCC(=O)Nc2ccccn2)cc1 | x | 0 | x | -7 | x | 2 | x
CCc1cc2c(=O)n3c(nc2s1)-c1[nH]c2ccc(OC)cc2c1CC3 | 10 | 5 | -1 | 0 | 10 | 2 | x
COc1ccc2c(c1)oc(=O)c1ccccc12 | -11 | 9 | 4 | 0 | 27 | 12 | x
Cc1cc2cc(CNC(=O)c3ccco3)ccc2n1C | -115 | 38* | x | 41* | 8 | 34* | 3
Cc1[nH]c2ccc(C(=O)OCC(=O)NC3(C#N)CCCCC3)cc2c1C | x | 1 | x | -4 | x | 7 | x
CCOC(=O)N1CCN(C(=O)CSCc2ccc(C)cc2)CC1 | -17 | 6 | -4 | 13 | x | -8 | x
CN1CCc2c(sc(NC(=O)c3ccco3)c2C(N)=O)C1 | x | 8 | x | 2 | x | -12 | x
O=S(=O)(NCCN1CCOCC1)c1ccc(-c2ccc(S(=O)(=O)NCCN3CCOCC3)cc2)cc1 | x | 7 | x | -2 | x | 7 | x
CCCCC1=CC2=C(c3ccco3)C(=O)C(C)(OC(=O)c3ccc(OC)cc3)C(=O)C2=CN1C(CO)CO (stereo unspecified) | -123 | 25 | x | 25 | 14 | 34* | 15
COc1ccc(/C=C(\CC(=O)O)c2nc3ccccc3s2)cc1O | -3 | 7 | 0 | 0 | 25 | 55* | 39*
COC(=O)c1ccc(-c2cc(C(=O)O)c3cc4c(cc3n2)OCCO4)cc1 | x | 8 | 0 | 4 | x | 7 | x
SMILES | Mcl1-Bid inh | BCLXL inh | Bim-Mcl-1 | MCL1 BIM primary | Mcl1 Noxa PPI | GLD-1 RNA inh | GLD1 RNA confirm
O=c1[nH]c2cc3ccccc3cc2nc1C(F)(F)F | -3 | 14 | 0 | 14 | 3 | 58* | 60*
O=C1C2CC=C(Cl)CC2C(=O)N1CCc1ccccc1 (stereo unspecified) | -7 | 33* | 0 | 41* | 37 | 43* | 21
Cc1cc2ccccc2n1CCNC(=O)C1CC1 | x | 22 | x | 23 | x | 35* | 13
CCCCC1=CC2=C(c3ccco3)C(=O)C(C)(OC(=O)c3ccc(OC)cc3)C(=O)C2=CN1C1CC1 (stereo unspecified) | -144 | 41* | x | 40* | 2 | 32* | 12
O=C(CN1C(=O)C2CC=C(Cl)CC2C1=O)NCc1ccccc1 (stereo unspecified) | -20 | 41* | 1 | 42* | -4 | 42* | 33*
Cc1[nH]c(C)c(S(=O)(=O)N(C)Cc2ccccc2)c1C(=O)N1CCCC1 | x | -3 | x | -5 | x | -6 | x
Cc1cc(C)nc(SCc2ccc(C(=O)N/N=C3\CCCC(=O)C3)cc2)n1 | -41 | 8 | 3 | 14 | -7 | 43* | -9
CN(CC(=O)Nc1n[nH]c(=S)s1)S(=O)(=O)c1cccc2cccnc12 | x | -4 | x | -10 | x | 112* | 0
O=C(NCc1ccc2c(c1)OCO2)c1cc2c(s1)CSC2 | -25 | 0 | -2 | 3 | 21 | 4 | x
CC(C(=O)NCc1ccccc1)N1CCN(c2ccc(F)cc2)CC1 (stereo unspecified) | x | 3 | x | -11 | x | -5 | x
O=C1COc2ccc(C(=O)COC(=O)CCSc3ccccc3)cc2N1 | -57 | -19 | x | -10 | 14 | 59* | -9
Nc1nc2ccccc2nc1N | -1 | 15 | 6 | 6 | 14 | -2 | x
CCOc1cccc(=O)c2c(C)n(C)c(C)c12 | -78 | 26 | 0 | 28 | 28 | 40* | -4
Cc1ccc(S(=O)(=O)N2CCOCC2)cc1C(=O)N1C(=O)c2cccc(N)c2C1=O | 97* | 30* | -1 | 32 | 17 | 32* | 18
Clc1ccccc1/C=N/NC1=Nc2cccc3cccc1c23 | -6 | 23 | -2 | 15 | -8 | 48* | 22
Nc1c(-c2cccc([N+](=O)[O-])c2)nc2ccccn12 | 36 | 6 | -3 | 14 | 28 | 32* | 43*
COc1ccc2c(c1OC)C(=O)N1C2SC[C@H]1C(=O)NC1CC1 (stereo partly specified) | x | 6 | x | 10 | x | 2 | x
Nc1cccc2c1C(=O)N(Cc1cccc(Cl)c1)C2=O | 11 | 22 | -1 | 23 | 6 | 32* | 39*
C[C@@H]1COC(=O)[C@@H](CC(=O)OC(C)(C)C)C/C=C\C[C@@H](CC(=O)N[C@@H](CO)Cc2ccccc2)C(=O)N1 | x | x | x | x | x | 5 | x

Assay outcomes (PubChem)
